PubChem BioAssay AID1671190 (National Center for Advancing Translational Sciences (NCATS), 2021)
Out of some 580,000 compounds screened, about 6,100 (1.1%) were called active. Inconclusive results (about 15%) are left out. The sample as a whole holds a higher share of actives than the screen did. Unmarked numbers belong to inactive results. Calls follow the shape of the dose curve; as a rule, active = well fitted inhibition curve with a large enough effect; inconclusive = small, poorly fitted or top-dose-only effect, or another doubt; inactive = no such curve, though single readings can be large or run the other way.

target: Polyunsaturated fatty acid lipoxygenase ALOX12 (Homo sapiens) (UniProt P18054); assay: Primary qHTS assay for inhibitors of human arachidonate 12S-lipoxygenase (ALOX12): Round 2; conditions: purified 12hLO, xylenol orange hydroperoxide absorbance; series mostly up to 108 µM; activity change, negative = inhibition: at the top concentration
Sequence (P18054 whole entry, looked up): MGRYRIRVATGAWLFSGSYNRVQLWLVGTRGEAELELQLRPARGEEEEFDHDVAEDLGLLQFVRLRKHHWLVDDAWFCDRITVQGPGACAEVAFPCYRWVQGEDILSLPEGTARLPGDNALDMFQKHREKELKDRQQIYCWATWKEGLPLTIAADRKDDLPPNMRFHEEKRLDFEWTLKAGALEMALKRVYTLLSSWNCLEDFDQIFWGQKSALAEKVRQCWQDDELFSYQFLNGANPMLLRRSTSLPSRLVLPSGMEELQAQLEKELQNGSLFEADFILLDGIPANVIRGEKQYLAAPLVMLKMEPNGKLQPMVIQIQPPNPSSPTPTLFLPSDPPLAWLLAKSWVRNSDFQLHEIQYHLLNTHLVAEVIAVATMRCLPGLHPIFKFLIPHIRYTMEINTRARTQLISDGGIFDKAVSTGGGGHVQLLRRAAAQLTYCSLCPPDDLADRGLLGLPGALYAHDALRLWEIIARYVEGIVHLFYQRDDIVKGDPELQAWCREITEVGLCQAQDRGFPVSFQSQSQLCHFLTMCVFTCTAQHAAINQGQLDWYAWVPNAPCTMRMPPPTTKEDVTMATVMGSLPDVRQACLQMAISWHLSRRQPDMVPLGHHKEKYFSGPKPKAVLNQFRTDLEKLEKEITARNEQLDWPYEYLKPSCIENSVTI
Summary of the method: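 Purified human 12hLO at 150 nM in 25 mM Hepes, 0.01% Triton X-100, pH 7.0, preincubated 15 min at room temperature with compound. Reaction started with 40 uM arachidonic acid, 30 min at room temperature. Hydroperoxide measured by Fe-xylenol orange, 573/405 nm absorbance ratio.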
% is scaled to controls: 0 for no effect and ±100 for the full control effect; potency is read from the fitted curve at half-maximal effect.

| Structure (SMILES) | activity change, negative = inhibition | Potency |
| --- | --- | --- |
| CN1CCN(C(=O)CCCC(=O)O)CC1 |  | inactive |
| COc1ccc(CN2CCN(Cc3cccnc3)CC2)cc1OCc1ccccc1 |  | 0.708 µM (active) |
| S=c1[nH]nc2c3c4c(sc3ncn12)CCCC4 |  | 0.562 µM (active) |
| Cc1cccnc1C(NC(=O)C1CCN(Cc2ccc(Cl)c(Cl)c2)CC1)c1ccc(Cl)cc1 (stereo not given) | -10.3% |  |
| FC(F)(F)c1ccc(-n2cn[nH]c2=S)cc1 | 2.96% |  |
| CCc1ccc(NC(=O)N2CCCC(Cn3cnc4cccnc43)C2)cc1 (stereo not given) | 45.4% |  |
| C/C(=N\NC(=O)C1CC1)C(C)C | 31.5% |  |
| CCCCCCC(C)NC(=O)COC(=O)c1n[nH]c(=O)c2ccccc12 (stereo not given) | -13.7% |  |
| Cc1ccc(S(=O)(=O)NCC(C)NS(C)(=O)=O)cc1 (stereo not given) | -14.4% |  |
| COc1cc(C2C(C(=O)c3ccc(C)o3)=C(O)C(=O)N2CCc2ccccc2)ccc1O (stereo not given) |  | 35.5 µM (active) |
| CC(C)N(C(=O)Cn1c(CN2CCOCC2)nc2ccccc21)c1ccccc1 | 11.2% |  |
| Cc1ccc(-c2nc3ccccc3o2)cc1NC(=O)C1CC1 | -4.05% |  |
| CC(Oc1cccc(Cl)c1)C(=O)Nc1ccc(S(=O)(=O)Nc2ncccn2)cc1 (stereo not given) | -28% |  |
| O=C(Nc1ccccc1F)N1CC2CCC(C1)N2Cc1ccc(-c2cccnc2)cc1 | 0.675% [at 6.33 µM] |  |
| Cc1ccc2nc(N3C(=O)C(O)=C(C(=O)c4ccco4)C3c3cccc(O)c3)sc2c1 (stereo not given) |  | 25.1 µM (active) |
| Clc1ccc(-c2nc(-c3ccc(Br)o3)no2)cc1 | 14.2% |  |
| COC(=O)c1nc(-c2ccc(F)cc2)no1 | -31.2% |  |
| S=C(NCCC1=CCCCC1)Nc1ccccc1 | -11.4% |  |
| Cn1ccnc1CNCC1(COc2ccc(C(F)(F)F)cn2)C[C@@H](O)[C@@H](O)C1 (stereo not given in full) | 41% |  |
| CSc1ccccc1NC(=O)C(C)Nc1ccc2c(c1)CCN2C(C)=O (stereo not given) | -8.13% |  |
| Cc1nn2c(c1-c1ccccc1C(C)C)N(C(=O)c1cccc(C#N)c1)CCC2 | -3.15% [at 176 µM] |  |
| O=C(/C=C/c1ccco1)NC1CCC(c2ccccc2)CC1 (stereo not given) |  | 7.94 µM (active) |
| Cc1ccccc1CN(CC1CCCO1)C(=O)c1cccc(CCC(C)(C)O)c1 (stereo not given) | 80.5% |  |
| N#CCCc1c(O)ccc2ccccc12 | -2.74% |  |
| Cc1ccc2[nH]cc(C(C(=O)O)N3CCN(S(=O)(=O)c4ccccc4)CC3)c2c1 (stereo not given) | -23.2% |  |

| Structure (SMILES) | activity change, negative = inhibition | Potency |
| --- | --- | --- |
| O=C(NNC1CC(=O)N(c2cccc(Cl)c2)C1=O)c1cccnc1 (stereo not given) | 6.21% |  |
| CCOC(=O)c1c(C)oc2ccc(N(C(=O)c3ccncc3)S(=O)(=O)c3ccc(CC)cc3)cc12 | 0% |  |
| Cc1cc(OC(C)C(=O)Nc2sc3c(c2C(N)=O)CCCC3)ccc1Cl (stereo not given) | -6.03% |  |
| COc1ccc(-c2c(C)c3ccc(O)c(CN4CCCC4)c3oc2=O)cc1OC | -10.4% |  |
| COc1ccccc1C(CNC(=O)CCc1nc(-c2ccsc2)no1)N1CCCC1 (stereo not given) | 7.59% |  |
| COc1ccc(NC(=O)O[C@@H]2CO[C@H]3[C@@H]2OC[C@@H]3NC(=S)Nc2cccc3ccccc23)cc1 | -26.3% |  |
| Cc1cc(C)cc(NC(=O)COc2ncnc3ccccc23)c1 | -13.6% |  |
| CC(C)CCNC(=O)COC(=O)c1cc(-c2ccco2)nc2ccccc12 |  | 6.31 µM (active) |
| COc1cccc(S(=O)(=O)N2CCCCCCNC(=O)[C@@H]3CCC[C@@H]32)c1 | -4.62% |  |
| CNc1c(NC(=O)Nc2ccc(F)cc2F)c(=O)oc2ccccc12 | -1.6% |  |
| N#Cc1nc(-c2ccc(S(=O)(=O)N3CCOCC3)cc2)oc1NCCN1CCOCC1 | 1.66% |  |
| Cc1ccc(S(=O)(=O)/N=C(/NC(=S)Nc2c(C)n(C)n(-c3ccccc3)c2=O)c2ccccc2)cc1 |  | 28.2 µM (active) |
| CC(=O)Oc1ccc(N(C(C)=O)S(=O)(=O)c2ccc3ccccc3c2)cc1Br | 0% |  |
| CC1=C(C)CC(C(=O)NCCN2CCOCC2)C(C(=O)O)C1 (stereo not given) | 0.372% |  |
| COc1ccc(C(=O)OCc2ccc(Br)cc2)c(OC)c1 | -24.9% |  |
| O=C(NCCC(=O)N1CCn2nc(C(=O)O)cc2C1)c1ccc(F)cc1 | 4.72% |  |
| Cc1ccc(CS(=O)Cc2ccc(Cl)cc2)cc1 (stereo not given) | -10.9% |  |
| CSc1cccc(NC(=O)N[C@H]2CCN3C(=O)[C@H](Cc4ccc(F)cc4)NC(=O)[C@@H]3C2)c1 | -21% |  |
| CC(C)C[C@@H]1N[C@H](C(=O)NCc2ccc(F)cc2)Cc2cn(C)c3cccc1c23 | 23.5% [at 176 µM] |  |
| O=C(c1cccc(Br)c1)N1CCC(CCc2ccc(O)cc2)CC1 | -3.12% |  |
| Oc1c(Cl)cc(Cl)c(Cl)c1Cc1c(O)c(Cl)cc(Cl)c1Cl |  | 7.08 µM (active) |
| O=C(CCN1C(=O)c2ccccc2S1(=O)=O)Nc1ccc(S(=O)(=O)N2CCCC2)cc1 | -55.7% |  |
| O=C(Nc1cc(F)ccc1F)c1cc(C2CC2)nn1-c1ccccc1 | 28.5% |  |
| Cc1cnc(CNc2nc(-c3cccnc3)nc3ccccc23)cn1 | -15.3% |  |
| O=C(Nc1cccc(Cl)c1)c1csnn1 | -56.4% |  |
